According to PubChem BioAssay AID1259343 (VanderVen Lab, College of Veterinary Medicine, Cornell …, 2017):
Out of some 6,200 compounds screened, about 2,900 (47%) were called active. The set was probably picked from earlier hits. The list shows a part of the results. Values without a mark were called inactive. No stated cut-off is given here; in the data, active means inhibition above about 50%; inactive means the rest.

Assay: Mycobacterium tuberculosis growth inhibition, primary screen (AID 1259343)
Conditions: inhibition: at 10 µM, stronger effect = higher value; outcome: 10 uM
In the case of `Fc1cccc(F)c1-c1nc(CSc2nccc(C(F)(F)F)n2)cs1`, the inhibition is reported as 51.8% (active).
Work on `Cc1ccc(-c2nc(-c3ccc(Br)cc3)no2)cc1` yielded an inhibition of 11.5%.
`O=C1/C(=C/c2csnn2)CCOc2cc(Br)ccc21` gave an inhibition of 32.8%.
For `Cc1cc(=O)[nH]c(-n2nc(C3CC3)cc2NC(=O)c2ccccc2Cl)n1`, the inhibition was 101% (active).
Compound `N#Cc1ccc(NC(=O)Cc2ccc(Cl)c(Cl)c2)cc1` has an inhibition of 17.6%.
Compound `CCN(CC(=O)Nc1ccc(C#N)cc1)C1CCCCC1` has an inhibition of -29.6%.
In the case of `Cc1cccc(-c2ccc(NC(=O)C3CCN(C(=O)c4cnsn4)CC3)cc2)c1`, the inhibition is reported as 91.7% (active).
With `O=C(NCc1ccccc1)c1c(O)nc2sccn2c1=O` the inhibition was 63.3% (active).
With `O=c1c(C2OCC3(CO2)CC2C=CC3C2)coc2ccccc12` (configuration not stated) the inhibition was 35.6%.
In the case of `CC(C)c1ccc(Nc2nnc(SCCO)s2)cc1`, the inhibition is reported as 25.5%.
With `COc1cc(C(=O)C(C#N)C(=O)CC(C)(C)C)ccc1C` (configuration not stated) the inhibition was 101% (active).
In the case of `Cn1ccc(C(=O)Nc2ccccc2N2CCc3sccc3C2)cc1=O`, the inhibition is reported as 63.6% (active).
In the case of `CN(Cc1ccc2c(c1)OCO2)c1ccc(C(=O)NC2CC2)cn1`, the inhibition is reported as 12.6%.
Compound `S=c1[nH]nc(CSc2nc3ccccc3s2)o1` has an inhibition of -31.5%.
Compound `COc1ccc(N=C2SCCN2CC(=O)c2ccc(Cl)cc2)cc1` has an inhibition of -4.26%.
`CCC(C)NC(=O)Cc1csc(SCc2ccc(C)cc2)n1` (configuration not stated) showed an inhibition of -14.8%.
For `Cc1ccc(C)c(S(=O)(=O)Nc2ccc(Cl)cc2F)c1`, the inhibition was 0.55%.
Compound `COc1cccc2c1OC(c1ccccn1)N1N=C(c3ccccc3)CC21` (configuration not stated) has an inhibition of -22.4%.
`CCOC(=O)C1(CCCc2ccccc2)CCN(C(=O)CC2=CCCCC2)CC1` showed an inhibition of 16.7%.
With `Cc1ccc(C(C)C)cc1OCCCn1cnc2ccccc21` the inhibition was 78.4% (active).
In the case of `Oc1c(Br)cc2oc3c(c2c1C=NCc1ccncc1)CCCC3`, the inhibition is reported as 84% (active).
With `c1ccc(-c2cc(Sc3nnc(-c4ccncc4)o3)n3ncnc3n2)cc1` the inhibition was 102% (active).
With `CCC(=O)N(c1nnc(SCC(=O)c2cc(C)n(-c3cc(C)on3)c2C)s1)C1CC1` the inhibition was 72.7% (active).
For `O=C(O)c1ccc(F)c(COc2ccc(F)cc2)c1`, the inhibition was 18.4%.
In the case of `Cc1ccc(C)c(N2CCN(C(=O)c3ccc4c(=O)nc5c(-c6ccccc6)n[nH]n5c4c3)CC2)c1`, the inhibition is reported as 46.6%.
`O=C(c1ccc2nonc2c1)N1CCCC2(CCCc3ccccc32)C1` (configuration not stated) showed an inhibition of 23.2%.
In the case of `Cc1nnc(Sc2cc(=O)oc3ccccc23)s1`, the inhibition is reported as 99.2% (active).
In the case of `O=C(CC[N+](=O)[O-])OC[C@H]1O[C@@H](O)[C@H](OC(=O)CC[N+](=O)[O-])[C@@H](OC(=O)CC[N+](=O)[O-])[C@@H]1OC(=O)CC[N+](=O)[O-]`, the inhibition is reported as 82.8% (active).
In the case of `Cc1coc2c1C(=O)C(=O)c1c-2ccc2c1CCCC2(C)C`, the inhibition is reported as 58.8% (active).
For `CC(C)N=C1NN=C(c2c[nH]c3ccccc23)C(c2ccccc2)S1` (configuration not stated), the inhibition was 2.32%.
For `O=C1CC(NC(=O)C(F)(F)F)=NN1c1ccccc1`, the inhibition was 70.9% (active).
In the case of `O=C(Nc1nc(-c2ccc(Br)s2)cs1)c1ccc(Br)s1`, the inhibition is reported as 81.8% (active).
With `O=C(Nc1cccc(-c2cscn2)c1)C1CCN(Cc2cccc(-c3ccco3)c2)CC1` the inhibition was 86.2% (active).
In the case of `COc1ccc(/C=C/C(=O)c2cc(O)ccc2O)cc1`, the inhibition is reported as 97.6% (active).
In the case of `CN1CC(=O)N(CCCC(=O)Nc2ccc(OCc3ccccc3)cc2)C1=O`, the inhibition is reported as 93.5% (active).
For `Cn1ccnc1Sc1nc(-c2ccccn2)nc2scc(-c3ccccc3)c12`, the inhibition was 77.2% (active).
`c1ccc(-n2nnnc2SCCNc2nc3ccccc3[nH]2)cc1` gave an inhibition of 42.9%.
With `c1csc(-c2cnc3ccc(-c4ccncc4)nn23)c1` the inhibition was 74.1% (active).
Work on `Cc1oc(-c2ccc(-c3ccccc3)cc2)nc1CN(Cc1ccccn1)CC1CCCO1` (configuration not stated) yielded an inhibition of -19.8%.
For `COc1ccccc1N(C)CC(=O)NC12CC3CC(CC(C3)C1)C2`, the inhibition was 9.54%.
With `Cc1ccc(NNC2CC(=O)N(N(C)C)C2=O)cc1` (configuration not stated) the inhibition was 78.2% (active).
For `COc1ccc(-c2cc(NC(=O)C3CC3)ccc2OC)cc1`, the inhibition was 93.7% (active).
For `O=C(Nc1ccc2c(c1)Cc1ccccc1-2)c1ccco1`, the inhibition was 90% (active).
For `C=CCNc1nc(-c2cc(F)ccc2F)cs1`, the inhibition was 45.9%.
With `CC(c1ccc(F)cc1)N(C)C(=O)CN1CC(O)CC1c1cc(F)ccc1F` (configuration not stated) the inhibition was 84% (active).
For `N#CC(C#N)=C1C=C2C=C(N3CCCCCC3)CCC2CC1` (configuration not stated), the inhibition was 73.5% (active).
For `CC(C)C(=O)N1CCC1(C)C(=O)Nc1ccc(-n2cccc2)cc1` (configuration not stated), the inhibition was 92.6% (active).
`CCN=c1scc(-c2ccco2)n1N=Cc1ccc2c(c1)OCO2` gave an inhibition of 23.9%.
For `Cn1c(SCC(N)=O)nc2scc(-c3ccc(F)cc3)c2c1=O`, the inhibition was 66.5% (active).
`Cc1cc(=O)[nH]c(SCc2cc(-c3ccco3)on2)c1C#N` showed an inhibition of 20.5%.
`CN(Sc1ccccc1[N+](=O)[O-])c1ccccc1` gave an inhibition of 30.9%.
With `O=C1NC(=NC2CCCC2)SC1=Cc1cc2c(cc1Br)OCO2` the inhibition was 63.1% (active).
